Compound activity (PubChem)
Imprint erasure: inducers of genomic imprint erasure in mouse ES cells | mouse ES Peg3-LacZ reporter, beta-gal luminescence, 40 h | Potency, µM (highest dose often 60.7 µM), most hits filed as activators | 110,000 compounds, 0.02% hits | AID 1948
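Each well holds 300 Peg3LacZ-Neo (maternal) female ES cells incubated 40 h at 37C, 5% CO2. LacZ is measured by BetaGlo luminescence, with AC50 and maximum efficacy derived from dose-response curves.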
p53ts 39C kill: p53ts cell cytotoxicity, nonpermissive temperature; H1299-p53A138V viability at 39C, ATP luminescence, 24 h; AID 902; 130,000 compounds, 1.5% hits; Potency, µM (top dose mostly 46.1 µM), hits mostly cytotoxic; note: nearly all actives have a fitted effect of over 55% in size
p53ts 32C kill: cytotoxicity in p53ts cells at permissive temperature. H1299-p53A138V at 32C, ATP luminescence viability, 24 h. Potency, µM (titrated, usually from 46.1 µM), usual class: cytotoxic. 130,000 compounds, 0.93% hits; note: nearly all actives have a fitted effect of over 55% in size
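H1299-p53 A138V cells (temperature-sensitive p53) exposed 24 h to up to 46 uM compound at 32C, where p53 is wild-type in conformation. Viability read as ATP luminescence and normalised to DMSO and 100 uM tamoxifen. AC50 fitted with the Hill equation.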
A number is an active result; - = inactive; ? = inconclusive; . = no result shown; ! = not active in a repeat; [ ] = remark or other dose. The list is not random: actives were taken first. Their share in the collection is about 1.6%. Calls come from the whole dose curve; as a rule, active = well fitted curve in the direction sought with a large enough effect; inconclusive = small, poorly fitted or top-dose-only effect, or another doubt; inactive = no such curve, though single readings can be large; an effect the other way counts as inactive or inconclusive.

SMILES	Imprint erasure	p53ts 39C kill	p53ts 32C kill
Cc1nn2cc(-c3ccc(N)cc3)nc2s1	.	?	-
O=S(=O)(c1cccc(C(F)(F)F)c1)n1c(/C=C/c2ccccc2)nc2ccccc21	-[10.9 µM]	13µM	13µM
O=C(Nc1nnc(SCC(=O)N2CCCc3ccccc32)s1)c1ccc2ccccc2c1	.	3.16µM	.
COc1cccc(Cn2c(=O)c(-c3cc(F)cc(F)c3)nc3cnc(N4CCNCC4)nc32)c1	-	16µM	?
O=C(CSc1cn(CC(=O)N2CCCC2)c2ccccc12)Nc1ccc(Cl)cc1	-[10.9 µM]	12.6µM	-
CCn1c(=O)n(-c2ccc(F)c(Cl)c2)c(=O)c2c3c(sc21)CN(C(C)=O)CC3	-[10.9 µM]	-	-
C=CC(C1=CC(=O)C(OC)=CC1=O)c1ccc(OC)cc1 (configuration not stated)	-	-	-
COC(=O)c1ccc(CSc2nc(N)cc(N)n2)cc1	-	?	12.6µM
CCCS(=O)(=O)Nc1cc(-c2cn3ccc(C)cc3n2)ccc1C	-[10.9 µM]	?	?
c1c2c(cc3sc(N4CCOCC4)nc13)OCO2	-	?	10µM
CCc1ccc2oc(-c3ccc(NC(=O)c4cc(OC)c(OC)c(OC)c4)cc3)nc2c1	-[10.9 µM]	-	-
N#C/C(=C\c1ccc(-c2ccc(C(=O)O)cc2)o1)C(=O)Nc1ccccc1C(=O)O	-[10.9 µM]	-	-
Nc1ccc2oc(-c3ccccc3Br)nc2c1	-[10.9 µM]	13µM	13µM
COc1ccc(-n2nc3ccccc3n2)cc1	-	-	-
CC(C)Sc1ncc(Cl)c(C(=O)Nc2nnc(C(C)C)s2)n1	-[10.9 µM]	-	-
CN1CCN(C(=O)Cn2ncc3c4ccccc4n(Cc4ccc(F)cc4)c3c2=O)CC1	-[10.9 µM]	-	-
COc1ccccc1CNC(=O)CCn1nc(C)c2c(C)n(-c3ccccc3)nc2c1=O	-[10.9 µM]	-	-
COC(=O)c1ccc(C(/C=C/[C@@H](C)C(=O)N(C)C)NC(=O)OCc2ccccc2)cc1 (some centres not stated)	-	-	-
Oc1ccc(Cl)cc1Cc1cc(Cl)cc(Cc2cc(Cl)ccc2O)c1O	-[10.9 µM]	-[9.22 µM]	-[9.22 µM]
Cc1cccc(OC(=O)c2cc(-c3ccc4c(c3)OCCO4)on2)c1	-[10.9 µM]	20µM	20µM
C=CC1CO1 (configuration not stated)	-	-	-[1.84 µM]
CCN(CC)CCCNC(=O)c1ccc2c(c1)sc1nc(-c3ccc(C)cc3)cn12	-[10.9 µM]	-	-
Cc1ccc(CNC(=O)c2ccc3c(c2)nc2n3CCOC2)cc1	-[10.9 µM]	-	-
O=S(O)O.O=S(O)O.[Co].[NH2-].[NH2-].[NH2-].[NH2-]	-[10.9 µM]	-[9.22 µM]	-[9.22 µM]
CCn1c(C(=O)NCCc2ccc(OC)c(OC)c2)cc2sc(Cl)cc21	-[10.9 µM]	-	-
SMILES	Imprint erasure	p53ts 39C kill	p53ts 32C kill
CC1CC(C)(C)Nc2ccc(OC(=O)c3ccco3)cc21 (configuration not stated)	-	10µM	16µM
CC(C)NC(=O)NC(=O)COc1ncnc2sccc12	-	-	-
NS(=O)(=O)c1cc2c(cc1Cl)N[C@H](Cc1ccccc1)NS2(=O)=O	-[10.9 µM]	-[9.22 µM]	-[9.22 µM]
CN(C)c1ncc2nc(-c3ccccc3)c(=O)n(C)c2n1	-	?	?
Cc1c(-c2nnc(SCC(=O)Nc3ccccc3F)o2)nnn1-c1ccc(F)cc1	-[10.9 µM]	-	-
CCOC(=O)c1cc(S(=O)(=O)Nc2ccc(Br)c(C)c2)[nH]n1	-[10.9 µM]	-	-
CCOC(=O)/C(C#N)=C/c1ccc(-c2ccc(Br)cc2)o1	-[10.9 µM]	-	-
CC1N/C(=C\C(=O)c2ccccc2)N(O)C1(C)C (configuration not stated)	-	12.6µM	10µM
CC(=O)c1ccc(NC(=O)/C=C/c2ccc(C)o2)cc1	-[10.9 µM]	10µM	7.9µM
c1ccc(CNc2ccnc(-c3ccc4c(c3)OCO4)n2)cc1	-	?	?
CC(C)C(=O)Nc1ccc(-c2nc3cccnc3o2)cc1	-	10µM	10µM
O=C(NC1CCCCC1)c1ccc2c(c1)N(Cc1cccc(Cl)c1)C(=O)c1ccccc1S2(=O)=O	-[10.9 µM]	-	-
O=C(CSc1ccccc1)NCc1ccc2c(c1)CCN2C(=O)c1ccc(Cl)cc1	-[10.9 µM]	?	-
O=C(c1cccs1)N1CCC(Cc2ccccc2)CC1	.	-	-
O=C(Nc1ccc2nc(SCC(=O)N3CCCc4ccccc43)sc2c1)c1ccccc1	?	-	-
Cc1nc(NC2CCCCC2)c2nc(-c3ccccc3)n(CCN3CCCCC3)c2n1	-	?	?
CCCN(CCC)CC(O)Cn1cc(/C=C/C(=O)c2ccc(Br)cc2)c2ccccc21 (configuration not stated)	-[10.9 µM]	7.94µM	-
O=C(NCC1CCN(Cc2cccc(Cl)c2)CC1)Nc1ccc(F)c(Cl)c1	-[10.9 µM]	?	-
COc1cccc(-c2nc(SCc3ccc(C)cc3)n3[nH]c(=O)cc3n2)c1	?	12.6µM	-
Cc1ccccc1NC(=O)c1cnc2ccccn2c1=O	.	16µM	10µM
C=C1C(=O)O[C@@H]2[C@@H]1CC/C(C)=C\CC[C@@]1(C)O[C@H]21	-	6.31µM!	6.31µM!
O=C1[C@@H]2[C@H]3[C@H](O)[C@H](O)C/C(=N/OC[C@@H](O)COCc4ccco4)[C@H]3CC[C@H]2C(=O)N1c1ccc(F)cc1F	.	-[9.22 µM]	-[9.22 µM]
CCCCN(C)CCCNC(=O)C1CCN(S(=O)(=O)CC)CC1	-[10.9 µM]	-	-
N#CC(=C1CCCC1)c1nc(-c2ccccc2O)cs1	-	12.6µM	10µM
Oc1c(Cl)cc(Cl)c2cccnc12	-	3.2µM	?
SMILES	Imprint erasure	p53ts 39C kill	p53ts 32C kill
CCOC(=O)c1nc(S(C)(=O)=O)ncc1N1CCOCC1	-	-	-
CCCN(CCC)CC(O)Cn1cc(/C=C/C(=O)c2ccc(OC)cc2)c2ccccc21 (configuration not stated)	-[10.9 µM]	10µM	?
Cc1ccccc1NC(=O)CSc1nc2ccc(NC(=O)CCc3ccccc3)cc2s1	-[10.9 µM]	?	-
Cc1ccc(NS(=O)(=O)c2ccc3[nH]c4c(c3c2)CCCCCC4)cc1C	-[10.9 µM]	?	-
O=C(NCCc1ccccc1Cl)c1ccc(Cn2c(=O)c3cccn3c3cccnc32)cc1	?	?	10µM
CC1=C(c2ccc(C(C)C)cc2)S(=O)(=O)NC1=NCc1ccccc1C	-[10.9 µM]	-	-
CCc1nnc(SCc2ccc(F)cc2Cl)c2cc3sccc3n12	-[10.9 µM]	-	-
Cc1cc(-c2nnco2)c(C)n1-c1ccccc1	-	?	-
S=C(c1nc2ccccc2[nH]1)N1CCOCC1	.	-	-
CCCOc1ccc(CC2C(=O)Nc3ccc(Br)cc32)cc1 (configuration not stated)	-[10.9 µM]	20µM	?
